Results taken from the supplement of paper PMC10646978.
± gives the standard deviation.

Columns and labels:
Conditions in all cases: modulator concentration 10 µM
[1] = test system: RAW-Dual (murine macrophage reporter line); assay: NF-kB reporter (SEAP) activity fold change vs agonist alone; higher = enhanced NF-kB activity
How it was run: (§1)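 Overnight stimulation with a PRR agonist followed pre-incubation for 1 hour at 37 °C with compound at 10 μM final. This was done in RAW-Dual murine macrophage reporter cells seeded at 50 000 per well in 384-well plates. NF-κB (SEAP, QUANTI-Blue absorbance at 620 nm) and IRF (Lucia luciferase, QUANTI-Luc luminescence) were read from the supernatant. Each reporter's fold change relative to the mean agonist-only control on the same plate was averaged over replicate plates.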

[2] = test system: RAW-Dual (murine macrophage reporter line); assay: IRF reporter (Lucia luciferase) activity fold change vs agonist alone; higher = enhanced IRF activity
How it was run: as §1

[3] = test system: RAW-Dual (murine macrophage reporter line); assay: viability score (confluency relative to resting cells, overnight) (fraction); higher = more viable, active = viable (0.7 or more)
How it was run: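 RAW-Dual macrophages in 384-well plates were incubated overnight with compound, final concentration 10 μM. Confluency images from IncuCyte were processed in IncuCyte software into two masks covering all imaged wells. The viability score is each well's confluency relative to resting cells, and a compound met the cutoff when both masks exceeded 70% of resting cells.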

[4] = agonist: CpG ODN 1826 0.5 ug/mL

Structure (SMILES) | NF-kB reporter [1, 4] | NF-kB reporter ([1]; agonist: LPS 0.1 ug/mL) | NF-kB reporter ([1]; agonist: MPLA […]) | IRF reporter ([2]; agonist: 3'3'-cGAMP 10 ug/mL) | IRF reporter ([2]; agonist: LPS 0.1 ug/mL) | IRF reporter ([2]; agonist: MPLA […]) | viability score [3]
O=S1(=O)N=C(Oc2ccc3ccccc3c2)c2ccccc21 | 0.889 ± 0.15 | 1.23 ± 0.1 | 1.22 ± 0.21 | 0.91 ± 0.063 | 0.942 ± 0.14 | 0.991 ± 0.11 | 0.992 (active)
O=C(COc1cccc2ccccc12)NCc1ccncc1 | 0.804 ± 0.069 | 1.1 ± 0.06 | 1.02 ± 0.12 | 0.981 ± 0.052 | 1.34 ± 0.12 | 1.06 ± 0.098 | 1.01 (active)
O=C(O)CCCCCN1C(=O)C(=Cc2cn(-c3ccccc3)nc2-c2cccs2)SC1=S | 1.02 ± 0.063 | 1.12 ± 0.12 | 1.01 ± 0.059 | 1.03 ± 0.038 | 1.27 ± 0.082 | 1.06 ± 0.11 | 1 (active)
CCOc1ccc(S(=O)(=O)N2C3CCC2CC(S(=O)(=O)c2ccccc2)C3)cc1 (configuration not stated) | 0.976 ± 0.06 | 1.05 ± 0.098 | 0.968 ± 0.053 | 0.977 ± 0.044 | 1.25 ± 0.2 | 1.25 ± 0.29 | 0.978 (active)
CCOc1ccc(-c2ccc(=O)n(CCNS(=O)(=O)CCc3ccccc3)n2)cc1 | 1.08 ± 0.081 | 1.22 ± 0.13 | 1.06 ± 0.083 | 1.2 ± 0.078 | 0.984 ± 0.07 | 1.3 ± 0.27 | 0.995 (active)
COc1ccc(CNC2CCCc3ccccc32)c(OC)c1 (configuration not stated) | 0.48 ± 0.13 | 0.812 ± 0.088 | 0.775 ± 0.12 | 0.615 ± 0.027 | 1.23 ± 0.13 | 1.61 ± 0.17 | 0.94 (active)
Cl.O=C1CN2Cc3c(ccc(Cl)c3Cl)NC2=N1 | 0.954 ± 0.13 | 0.963 ± 0.17 | 0.96 ± 0.077 | 0.959 ± 0.051 | 1.24 ± 0.29 | 0.993 ± 0.2 | 1.01 (active)
COc1ccc(-n2c(C)c([N+](=O)[O-])c3ccc(O)cc32)cc1 | 0.835 ± 0.15 | 1.26 ± 0.1 | 1.34 ± 0.17 | 0.393 ± 0.021 | 0.594 ± 0.089 | 0.601 ± 0.063 | 0.999 (active)
CNC(=O)c1cccc(-c2noc(C3CN(C(=O)NC4CCCCC4)C3)n2)c1 | 1.06 ± 0.053 | 1.11 ± 0.11 | 1.03 ± 0.091 | 1.06 ± 0.065 | 1.21 ± 0.1 | 1.17 ± 0.13 | 1 (active)
C=C(C)CSC1=C(C#N)C(c2ccccc2)CC(=O)N1 (configuration not stated) | 1.13 ± 0.091 | 0.954 ± 0.071 | 0.951 ± 0.092 | 0.772 ± 0.025 | 1.03 ± 0.15 | 0.999 ± 0.17 | 1.01 (active)
OCCN(CCO)CC(O)Cn1c2ccc(Cl)cc2c2cc(Cl)ccc21 (configuration not stated) | 0.232 ± 0.013 | 0.503 ± 0.042 | 0.407 ± 0.024 | 0.695 ± 0.032 | 2.78 ± 0.18 | 1.52 ± 0.18 | 0.0946 (inactive)
Cc1nc2c(ccc3ccccc32)c(O)c1CN1CCCC1 | 0.283 ± 0.029 | 0.968 ± 0.076 | 0.95 ± 0.044 | 0.882 ± 0.073 | 1.06 ± 0.11 | 0.808 ± 0.17 | 1 (active)
Cc1nccn1CC1CCc2c(c3ccccc3n2C)C1=O.Cl.O.O (configuration not stated) | 0.604 ± 0.09 | 0.917 ± 0.11 | 0.765 ± 0.044 | 0.832 ± 0.025 | 1.35 ± 0.14 | 1.01 ± 0.15 | 0.284 (inactive)
NS(=O)(=O)c1ccc(F)cc1 | 0.947 ± 0.076 | 1.04 ± 0.076 | 0.997 ± 0.11 | 0.977 ± 0.031 | 1.24 ± 0.2 | 1.23 ± 0.17 | 1.02 (active)
O=C(O)CN1C(=O)c2cccc3cccc(c23)C1=O | 1.11 ± 0.083 | 0.935 ± 0.053 | 1.01 ± 0.039 | 0.934 ± 0.053 | 0.911 ± 0.14 | 0.956 ± 0.22 | 0.998 (active)
O=C(CSc1nc[nH]n1)NC(c1ccccc1)c1ccccc1 | 0.77 ± 0.077 | 0.86 ± 0.053 | 1.01 ± 0.088 | 0.51 ± 0.033 | 1.33 ± 0.096 | 1.62 ± 0.17 | 1.01 (active)
COCCN(CCOC)C(=O)Cc1csc2nc(-c3ccc(F)cc3)cn12 | 1.1 ± 0.27 | 0.966 ± 0.084 | 0.949 ± 0.067 | 0.947 ± 0.064 | 1.09 ± 0.15 | 1.31 ± 0.24 | 0.653 (inactive)
O=[N+]([O-])c1ccccc1S(=O)(=O)NCc1ccc2c(c1)OCO2 | 1 ± 0.088 | 0.988 ± 0.075 | 0.937 ± 0.092 | 0.89 ± 0.028 | 1.05 ± 0.14 | 1.09 ± 0.2 | 1.03 (active)
CC(C)(C)C1=CC2(C=C(C(C)(C)C)C1=O)Nc1cccc3cccc(c13)N2 | 0.874 ± 0.12 | 1.08 ± 0.062 | 0.96 ± 0.075 | 0.754 ± 0.037 | 1.17 ± 0.11 | 0.942 ± 0.078 | 1.01 (active)
Cc1cccc(C(=O)NC(Nc2ccccc2C(F)(F)F)C(Cl)(Cl)Cl)c1 (configuration not stated) | 0.896 ± 0.079 | 1.05 ± 0.077 | 1.22 ± 0.23 | 0.948 ± 0.05 | 1.22 ± 0.2 | 1.26 ± 0.4 | 1.01 (active)
Cl.Cl.O=C(O)COCCN1CCN([C@H](c2ccccc2)c2ccc(Cl)cc2)CC1 | 1.07 ± 0.082 | 1.06 ± 0.052 | 1.01 ± 0.047 | 0.94 ± 0.057 | 0.905 ± 0.035 | 0.97 ± 0.13 | 1 (active)
O=C1OC(c2ccc3ccccc3c2)=NC1=Cc1ccc(Cl)c([N+](=O)[O-])c1 | 0.973 ± 0.079 | 1.07 ± 0.067 | 0.881 ± 0.053 | 0.976 ± 0.03 | 1.53 ± 0.14 | 1.16 ± 0.2 | 1.01 (active)
CC1(C)CCCC2=C1CC1C(=O)NC(=O)C1C2 (configuration not stated) | 0.88 ± 0.079 | 0.977 ± 0.076 | 0.948 ± 0.14 | 0.953 ± 0.085 | 1.16 ± 0.2 | 1.32 ± 0.33 | 1.03 (active)
Cc1ccc(-n2nnc3c(=O)n(CC(=O)N4CC(C)OC(C)C4)cnc32)cc1Cl (configuration not stated) | 1.12 ± 0.096 | 1.09 ± 0.089 | 0.885 ± 0.047 | 1.09 ± 0.057 | 1.14 ± 0.079 | 1.14 ± 0.34 | 0.976 (active)
CC(=O)Oc1cccc2c1C(=O)c1c(OC(C)=O)cc(C(=O)O)cc1C2=O | 1.14 ± 0.088 | 1.04 ± 0.077 | 1.01 ± 0.049 | 0.971 ± 0.068 | 0.954 ± 0.033 | 0.939 ± 0.12 | 1 (active)
CN(C)CCC=C1c2ccccc2COc2ccccc21.Cl | 0.758 ± 0.18 | 1.01 ± 0.054 | 1.06 ± 0.067 | 0.576 ± 0.031 | 1.22 ± 0.21 | 1.17 ± 0.2 | 0.978 (active)
